Measured values reported in PubChem BioAssay (Tox21).
Results filed as inconclusive are left out. The source made the active and inactive calls. The call rests on the fitted dose curve; in most records, active means well fitted activation curve with a large enough effect in the repeat runs; inconclusive means weak or mixed curves; inactive means flat fitted curve, though single readings scatter.

assay: A CellTox Green Cytotoxicity Assay to monitor cytotoxicity in HepG2 cells - 8 hour (AID 1224890); conditions: CellTox Green fluorescence; series mostly up to 76.8 µM; cytotoxicity increase: at the top concentration; further: nearly all actives have a fitted effect of over 45% in size
From the text: National Center for Advancing Translational Sciences [NCATS]
NIH Chemical Genomics Center [NCGC]
U.S. Environmental Protection Agency [EPA]
National Institutes of Environmental Health Sciences [NIEHS]
National Toxicology Program [NTP]
Cell-based models are critical for drug discovery. Determining the natural cytotoxic effects resulting from test compounds is an essential research activity. A CellTox Green Cytotoxicity Assay to monitor cytotoxicity in real time of continues cell culture during 40 hours of the compound treatment was used to screen Tox21 10K library compounds in HepG2 cells. CellTox Green Cytotoxicity Assay is a nonlytic, homogeneous, biofluorescent method to measure cytotoxicity in cell culture after experimental manipulation. The assay system uses a proprietary asymmetric cyanine dye that is excluded from viable cells but preferentially stains the dead cell's DNA. […] Viable cells produce no appreciable increases in fluorescence. Therefore, the fluorescence signal produced by the binding interaction with dead cell DNA is proportional to cytotoxicity.
The mixture of HepG2 cell suspension and reagents were dispensed at 600cells/6 ul/well in 1536-well tissue culture treated black solid bottom plates using a Multidrop dispenser. After the assay plates were incubated at a 37 C/5% CO2 incubator for 5 hours, 23 nL of compounds dissolved in DMSO, positive and negative controls was transferred to the assay plate by a pintool work station. The plates were incubated at 37 C for 40 hours. The fluorescence intensity were measured at 0h, 8h, 16h, 24h, 32h and 40h time points using ViewLux plate reader during compound treatment.
On the % scale 0 is the no-effect control and ±100 the full control effect; potency means the concentration at half of the fitted maximal effect.

SMILES | cytotoxicity increase | Potency
CCCCOC(=O)C(C)OC(=O)CCC (stereo not given) | -5.18% (inactive) | –
CC(=O)OC(C(=O)c1ccccc1)c1ccccc1 (stereo not given) | 0.181% (inactive) | –
OCCCCCCCl | 7.83% (inactive) | –
CCOC(=O)CC(CC(=O)OCC)(OC(C)=O)C(=O)OCC | 7.66% (inactive) | –
CCC(C)N (stereo not given) | -13.2% (inactive) | –
CC(=O)c1ccc(OCC(=O)N2CCCCC2)cc1 | 2.15% [at 35.3 µM] (inactive) | –
C=C(C)C(=O)OC | 2.68% (inactive) | –
CO/N=C(/C(=O)N[C@@H]1C(=O)N2C(C(=O)O)=C(Cn3nnc(C)n3)CS[C@H]12)c1csc(N)n1 | -8.05% [at 35.3 µM] (inactive) | –
C=CC(C)(O)CC/C=C(\C)CC (stereo not given) | -1.4% (inactive) | –
COCCOCCOCCOC | -8.46% (inactive) | –
CCCCCCCCCCCCCCCCCCN(C)C | -6.27% [at 35.3 µM] (inactive) | –
CCCOCCOCCOCCO | 2.14% (inactive) | –
C/C=C(\C)C(=O)OCC/C=C\CC | -0.406% (inactive) | –
O=C1NC2NC(=O)NC2N1 (stereo not given) | 3.94% (inactive) | –
CCCCC(CC)COC(=O)c1ccccc1 (stereo not given) | -1.13% (inactive) | –
COc1ccc(N=Nc2cc(C)c(N=Nc3ccc(S(=O)(=O)O)cc3)cc2OC)cc1 | -19.2% (inactive) | –
CCN(CCO)c1cccc(C)c1 | 0.471% (inactive) | –
CCN1CN(CC)CN(CC)C1 | 3.5% (inactive) | –
C[C@H](CCC(=O)O)[C@H]1CC[C@H]2[C@@H]3[C@H](O)C[C@@H]4C[C@H](O)CC[C@]4(C)[C@H]3C[C@H](O)[C@]12C | -14% [at 35.3 µM] (inactive) | –
O=c1cc(O)c(Cl)c[nH]1 | 4.17% [at 35.3 µM] (inactive) | –

SMILES | cytotoxicity increase | Potency
CCCCCCCCCCCCCC(=O)OC | -11.2% (inactive) | –
CCNC(=O)NCCCOc1cccc(CN2CCCCC2)c1 | 2.61% [at 35.3 µM] (inactive) | –
CCCCCCCCCCCCC | -9.76% (inactive) | –
COC(=O)CCC(=O)O | 3.45% (inactive) | –
COc1cccc2sc(N)nc12 | -0.861% (inactive) | –
COc1cc2c3cc1Oc1cc(ccc1O)C[C@@H]1c4c(cc(OC)c(O)c4Oc4ccc(cc4)C[C@@H]3N(C)CC2)CC[N+]1(C)C | -11.1% [at 35.3 µM] (inactive) | –
O=C1OC(=O)c2cc(Oc3ccc4c(c3)C(=O)OC4=O)ccc21 | -5.29% (inactive) | –
CC(C)=CC(C)(C)C | -4.92% (inactive) | –
O=C(O)c1c(Cl)ccc(Cl)c1Cl | 2.68% (inactive) | –
C=C(C)C(=O)OCCCCCCOC(=O)C(=C)C | 1.65% (inactive) | –
CCC(CO)CO | -10.9% (inactive) | –
C=C[Si](C)(C)O[Si](C)(C)C=C | -8.91% (inactive) | –
CC(C)CCCC(C)CC=O (stereo not given) | – | 21.9 µM (active)
CC(=O)OC(C)c1ccccc1 (stereo not given) | -9.44% (inactive) | –
O=C(O)c1ccc(OCCN2CCCCC2)cc1 | -4.78% [at 35.3 µM] (inactive) | –
C=CCOC(=O)c1ccc(C(=O)OCC=C)c(C(=O)OCC=C)c1 | 2.03% (inactive) | –
COc1cc2c(Nc3ccc(Br)cc3F)ncnc2cc1OCC1CCN(C)CC1 | 0.657% [at 35.3 µM] (inactive) | –
Nc1cc(Cl)cc(S(=O)(=O)O)c1O | -5.33% (inactive) | –
Cc1cccc(C(=O)O)c1[N+](=O)[O-] | 0.0186% (inactive) | –
CO[Si](CCCCl)(OC)OC | 4.8% (inactive) | –
